IL1B secr inh: blocks inflammasome-driven IL-1 beta release; THP-1 LPS/ATP IL-1B secretion, AlphaLISA, 16 h; hits give low values; hit rate 4.7% among 360,000; activity change, % at 57.5 µM; in the data active = activity change below about -50%; inconclusive = mostly about -30% to -49%; note: % is set by controls: 0 for no effect and ±100 for the full control effect
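Secreted IL-1B measured by AlphaLISA bead assay after 16 h compound exposure of THP-1 cells; compounds (final up to 57.5 uM) added 1 h before LPS (250 ng/mL) and ATP (1.25 mM) stimulation; lower signal means less secretion.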
Chronic BCR inh: inhibitors of chronic active B-cell receptor signaling; hit rate 0.05% among 340,000; ABC-DLBCL IkBa-CBG/CBR reporter, luminescence ratio, 4 h; Potency, µM (top dose mostly 46.1 µM), without a hit: at the top dose activity change, negative = inhibition, usual class: inhibitors; active = well fitted inhibition curve with a large enough effect in the signal ratio, with a control signal flat, not every such curve was filed as active; inconclusive = small, poorly fitted or top-dose-only effect, or effect the other way, or a change in a side signal; the % refers to the signal ratio;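 note: potency is the fitted concentration of half-maximal effect; plate controls were basal doxycycline-induced cells for no effect and cells given 10 µM MG132 for full effect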
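TMD8 human ABC-DLBCL cells with doxycycline-inducible IκBα–green luciferase fusion and unfused red luciferase, in 0.5% FBS medium; compounds up to 46 uM, 4 h at 37C. Green/red luminescence ratio, filter-overlap corrected, fitted to concentration-response curves.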
TDP1 cell CPT: growth inhibition of DT40 Tdp1-/-;hTDP1 cells with camptothecin (screen for TDP1 inhibitors). hit rate 12% among 420,000. Potency, µM (series often up to 46.2 µM), without a hit: at the highest dose activity change, negative = growth inhibition, hits mostly inhibitors. chicken DT40 Tdp1-/-;hTDP1 cells + 20 nM CPT, ATP luminescence, 48 h; note: potency is the fitted concentration of half-maximal effect; % is set by controls: 0 for no effect and ±100 for the full control effect; nearly all actives have a fitted effect of over 55% in size
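Cell growth measured by CellTiter-Glo luminescence after a minimum 48 h, 37 C compound exposure with 20 nM CPT in Tdp1-knockout DT40 cells stably expressing hTDP1, seeded 400/well; qHTS titration format.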
DT40 TDP1 no CPT: qHTS for Inhibitors of human tyrosyl-DNA phosphodiesterase 1 (TDP1): qHTS in cells in absence of CPT | DT40 Tdp1-/- hTDP1 cells, no CPT, ATP luminescence, 48 h | Potency, µM (titrated, usually from 46.2 µM), inactives show top-dose activity change, negative = growth inhibition, most hits filed as inhibitors | hit rate 15% among 420,000 | AID 686978, 2013; note: potency is the fitted concentration of half-maximal effect; % is set by controls: 0 for no effect and ±100 for the full control effect; nearly all actives have a fitted effect of over 55% in size
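Stably hTDP1-transfected Tdp1-null chicken DT40 cells were treated with library compounds minus camptothecin and grown for at least 48 hr at 37 °C, after which cellular ATP was quantified by luminescence.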
MCF10A rerep: DNA re-replication induction in MCF 10a cells | MCF 10A DNA re-replication, Hoechst nuclear intensity, 48 h | hit rate 2.9% among 350,000 | Potency, µM (doses to about 46.1 µM), for inactives: at the top dose activity, positive = re-replication, actives largely listed as activators; note: potency is the fitted concentration of half-maximal effect; % of control where 0% means no effect; nearly all actives have a fitted effect of over 50% in size
SW480 rereplic: inducers of DNA re-replication in SW480 colon cancer cells; Potency, µM (highest dose often 46.1 µM), without a hit: top-dose re-replication activation, most hits filed as activators; hit rate 1.8% among 340,000; SW480 DNA re-replication, Hoechst DNA content imaging, 48 h; note: potency is the fitted concentration of half-maximal effect; % of control where 0% means no effect; nearly all actives have a fitted effect of over 55% in size
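Image-based DNA-content assay: after two days of treatment, nuclei were labelled with the DNA dye Hoechst and imaged, and hits were compounds raising the count of nuclei showing high fluorescence intensity.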
* hit, by the source's call; ? = inconclusive; · = no result given; [ ] = dose if it differs, or a comment. This is a sample that favours compounds with a hit; in the whole collection about 19% have one here. Unless noted, calls come from the whole dose curve; as a rule, active = well fitted curve in the direction sought with a large enough effect; inconclusive = small, poorly fitted or top-dose-only effect, or another doubt; inactive = no such curve, though single readings can be large; an effect the other way counts as inactive or inconclusive.

SMILES	IL1B secr inh	Chronic BCR inh	TDP1 cell CPT	DT40 TDP1 no CPT	MCF10A rerep	SW480 rereplic
COc1cc(CCC(=O)Nc2nnc(C)s2)cc(OC)c1OC	22	-19%	4.6µM*	2.9µM*	10µM*	6.5µM*
CC[N+]1(C)CCC(O)(c2ccc(OC)cc2)C(C(=O)c2ccc(OC)cc2)C1 (centres undefined)	-78*	·	0.65µM*	0.92µM*	4.6µM*	2.9µM*
CCCC(=O)N1CCC1(C)C(=O)Nc1ncc(C(=O)OC)s1 (centres undefined)	29	·	1%	-7%	·	·
N#Cc1c(NCCCO)nc(-c2ccccc2)c2c1CCCC2	14	-3%	-10%	-7%	?	7%
Cc1ccc(C)n1-c1nnc(N2CCC(C(=O)NCCCN3CCN(C)CC3)CC2)s1	?	5%	26µM*	?	5%	?
COc1ccccc1CNC(=O)c1oc2ccc3c(c2c1C)C(=O)CC(C)(C)O3	·	·	?	16µM*	·	·
CCN(CC(=O)Nc1c(F)cccc1F)C(=O)c1cccn1C	-6	·	-2%	9%	·	·
C[C@]12C=CC(=O)N[C@@H]1CC[C@@H]1[C@@H]2CC[C@]2(C)[C@@H](C(=O)Nc3cc(C(F)(F)F)ccc3C(F)(F)F)CC[C@@H]12	·	·	-13%	-11%	·	·
Cc1ccc(C)c(NS(=O)(=O)c2cc(C(=O)NCc3ccccn3)ccc2C)c1	-3	0%	?	29µM*	?	0%
C[C@H](CO)N1C[C@H](C)[C@@H](CN(C)C(=O)C2CCOCC2)Oc2ncc(Br)cc2C1=O	5	·	12%	-2%	·	·
Cc1cccc(C)c1NC(=O)C1(C)CSCC(=O)N1CCOc1ccccc1 (centres undefined)	1	·	14%	-26%	·	·
CCN(CC)C(=O)CSc1nnnn1-c1ccc(F)c(Cl)c1	-2	0%	-21%	-17%	-4%	-1%
CCOc1ccc(-c2nonc2NC(=O)c2oc3c(C)c(C)ccc3c2C)cc1OCC	·	·	15µM*	16µM*	·	·
COc1ccc(-c2csc3ncnc(Cl)c23)cc1	-29	?	?	?	-2%	?
O=C(c1ccco1)N1CCC2(CC1)CCN(c1ccccn1)CC2	·	·	-14%	?	·	·
CNc1nc(-c2ccccc2C(F)(F)F)nc2ccccc12	·	·	?	-5%	·	·
O=C(Nc1ccccc1)N1CC2(CCN(C(=O)c3ccncc3)CC2)C1	·	·	-5%	7%	·	·
O=C(NCCc1ccccc1)c1ccco1	5	?	5%	1%	0%	3%
COCCn1c(SCC(=O)NC2CCCCC2)nnc1-c1ccncc1	5	0%	3%	1%	6%	15%
O=C(CN1CCN(C(=O)N2CCOCC2)CC1)Nc1cc(Cl)ccc1Cl	20	-7%	?	13µM*	-3%	-2%
COc1ccc2c(c1)c(CC(=O)Nc1cccc(F)c1C)c(C)n2C(=O)c1ccc(Cl)cc1	·	·	5%	2%	·	·
Cc1noc(C)c1S(=O)(=O)NCc1ccc(CN(C)C)cc1	0	-2%	2%	25%	3%	-9%
COc1ccc(NCc2cccn2-c2nnc(N3CCCCC3)s2)cc1OC	·	·	?	16µM*	·	·
C=CCc1ccc(OCCOc2ccc(/C=N/n3cnnc3)cc2OCC)c(OC)c1	-30	23µM*	?	?	5%	-4%
Cc1cc2nc3ccc(=[N+](C)C)cc-3sc2cc1N	-17	?	1.2µM*	0.41µM*	-5%	?
SMILES	IL1B secr inh	Chronic BCR inh	TDP1 cell CPT	DT40 TDP1 no CPT	MCF10A rerep	SW480 rereplic
CC(=O)Oc1oc(-c2ccccc2)nc1/C=N/c1ccccn1	-101*	?	16µM*	21µM*	0%	0%
COc1ccccc1NS(=O)(=O)c1cc(NC(=O)c2cc(F)c(F)c(F)c2F)ccc1N1CCOCC1	-1	?	?	16µM*	?	-4%
COc1ccc(OC)c(NC(=O)c2nnn(CC(=O)Nc3ccc(C(C)C)cc3)c2N)c1	·	·	-101%	?	·	·
CCOc1ccccc1NC(=O)Cn1c(=O)ccc2cc(S(=O)(=O)N3CCC(C)CC3)ccc21	·	·	?	26µM*	·	·
CC(C)(C)C(=O)Nc1nnc([C@H]2C[C@H](O)[C@@H](CO)O2)s1	39	·	1%	10%	·	·
Cc1cccn2c(=O)c3cc(C#N)c(=NC(=O)c4ccco4)n(Cc4ccco4)c3nc12	44	?	-7%	?	9%	8%
O=C(c1ccc(F)cc1F)N1CCC(c2nc(-c3ccc(S(=O)(=O)N4CCCC4)cc3)no2)CC1	·	·	4%	-25%	·	·
COc1cc(C2c3c(-c4cc(C)ccc4O)n[nH]c3C(=O)N2Cc2cccnc2)cc(OC)c1OC (centres undefined)	·	·	7%	-11%	·	·
CC(C)c1ccc(NC(=S)NNC(=O)c2cccs2)cc1	-29	-1%	7%	0%	?	-3%
CCc1nc2ccc(C(=O)Nc3cc(-c4ccccc4)ccc3OC)cn2c1N(C)Cc1nccs1	-80*	·	13µM*	9.2µM*	·	·
CCc1nc2ccc(C(=O)NC(C)(C)C)cn2c1N(CC)Cc1cccc(Br)c1	-58*	·	18µM*	16µM*	·	·
CCCn1c2ccccc2c2cnn(CC(=O)NC3CCN(Cc4ccccc4)CC3)c(=O)c21	?	5%	16µM*	?	18%	29%
O=C(OCC(=O)N1CCc2ccccc21)[C@@H]1CC(O)CN1S(=O)(=O)c1ccc(Cl)cc1 (some centres undefined)	-22	?	?	?	17%	-6%
Cn1nc(C(C)(C)C)cc1C(=O)N1CCCC(c2cc(C(=O)NCc3ccccc3)no2)C1 (centres undefined)	-8	·	21µM*	15µM*	·	·
COCCOC(=O)N1CCCCC1c1cc(C(=O)Nc2cccc3c2CCCC3)no1 (centres undefined)	40	·	3.7µM*	4.6µM*	·	·
O=C1N[C@@H](Cc2ccccc2)COC(=O)[C@@H](Cc2ccc(F)cc2)C/C=C\C[C@@H]1CC(=O)N(CCO)Cc1ccccc1	?	0%	23µM*	18µM*	23µM*	?
CCO[C@@H]1OC(C(=O)N2CCN(Cc3ccc4c(c3)OCO4)CC2)=C[C@H](c2coc3ccccc3c2=O)[C@H]1CCCO	-25	-9%	16µM*	18µM*	5%	-6%
CN1CCN(S(=O)(=O)c2cccc(C(=O)N(Cc3nnc(-c4ccc(Cl)cc4)o3)C3CC3)c2)CC1	?	1%	21µM*	?	4%	6.5µM*

Screening results deposited in PubChem by National Center for Advancing Translational Sciences (NCATS).
